Results filed as inconclusive are left out. Calls of active or inactive are those of the source. Calls come from the whole dose curve; as a rule, active = well fitted cell-killing curve with a large enough effect; inconclusive = small, poorly fitted or top-dose-only effect, or effect the other way; inactive = no such curve, though single readings can be large or run the other way.
System: SKOV3
Assay: Confirmatory qHTS for gynecologic anti-cancer compounds from libraries of approved drugs and bioactive compounds; note: nearly all actives have a fitted effect of over 55% in size
Details: gynecologic cancer cell panel viability, ATPlite luminescence, 48 h; series mostly up to 57.6 µM
Procedure, shortened: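 Cells (1,000/well) plated 16 h, then exposed 48 h at 37 °C to 11 concentrations (1:3) from 57.5 uM to 0.977 nM. Viability by ATPlite luminescence after 15 min; IC50 derived, with HEK 293T used for selectivity index.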
Potency is the fitted concentration of half-maximal effect.

SMILES	Potency
Nc1ccccc1NC(=O)c1ccc(CNc2nccc(-c3cccnc3)n2)cc1	0.432 µM (active)
COc1cc(Nc2ncc3c(n2)-c2ccc(Cl)cc2C(c2c(F)cccc2OC)=NC3)ccc1C(=O)O	inactive
O=c1[nH]c(=O)n([C@H]2C[C@H](O)[C@@H](CO)O2)cc1Br	inactive
COc1ccc(CCC(=O)c2c(O)cc(O[C@@H]3O[C@H](CO)[C@@H](O)[C@H](O)[C@H]3O[C@@H]3O[C@@H](C)[C@H](O)[C@@H](O)[C@H]3O)cc2O)cc1O	inactive
Cc1nc(Nc2n[nH]c3c2CN(C(=O)NC(CN(C)C)c2ccccc2)C3(C)C)c2sccc2n1 (configuration not stated)	3.06 µM (active)
CCN(CC)CCNC(=O)c1c(C)[nH]c(/C=C2\C(=O)Nc3ccc(F)cc32)c1C	15.8 µM (active)
O=C1c2c(O)ccc(O)c2C(=O)c2c(NCCNCCO)ccc(NCCNCCO)c21	0.544 µM (active)
N#CC1(c2cccc(C(=O)Nc3cc(Oc4ccc5nc(NC(=O)C6CC6)sc5n4)ccc3F)c2Cl)CC1	17.2 µM (active)
Cc1cncc2cccc(S(=O)(=O)N3CCCN(C(=O)CN)C[C@@H]3C)c12	inactive
Cc1cc(CN2CCN(c3c(Br)cnc4nc(-c5ccc(N6CCN(C)CC6)cc5)[nH]c34)CC2)no1	34.3 µM (active)
CC(Oc1cc(-n2cnc3ccc(CN4CCN(C)CC4)cc32)sc1C(N)=O)c1ccccc1C(F)(F)F (configuration not stated)	19.3 µM (active)
CC(C)Nc1cc(-c2c[nH]c(C(=O)N[C@H](CO)c3cccc(Cl)c3)c2)c(Cl)cn1	inactive
Oc1cn2c(n1)Nc1ccc(Cl)c(Cl)c1C2	inactive
O=C(NOCC1CC1)c1ccc(F)c(F)c1Nc1ccc(I)cc1Cl	inactive
COc1cc2c(NC3CCN(C(C)C)CC3)nc(C3CCCCC3)nc2cc1OCCCN1CCCC1	30.6 µM (active)
CCS(=O)(=O)c1cccc(-c2cc(C(=O)NC3CCN(C)CC3)c(C)c3[nH]c4ncc(C)cc4c23)c1	4.76 µM (active)

SMILES	Potency
COc1cccc2cc(-c3nc(C4CCC(C(=O)O)CC4)n4ncnc(N)c34)[nH]c12 (configuration not stated)	1.09 µM (active)
CC(Oc1ccc2[nH]nc(/C=C/c3cnn(CCO)c3)c2c1)c1c(Cl)cncc1Cl (configuration not stated)	3.06 µM (active)
CN(C)C/C=C/C(=O)Nc1cc2c(Nc3ccc(F)c(Cl)c3)ncnc2cc1OC1CCOC1 (configuration not stated)	inactive
Cc1ccc(NC(=O)c2ccc(CN3CCN(C)CC3)cc2)cc1Nc1nccc(-c2cccnc2)n1	inactive
NC(=O)c1cnc(-c2ccc(C3(N)CCC3)cc2)c(-c2ccccc2)c1	9.68 µM (active)
CC(=O)Nc1cccc(-n2c(=O)n(C3CC3)c(=O)c3c(Nc4ccc(I)cc4F)n(C)c(=O)c(C)c32)c1	0.306 µM (active)
CCN1CCN(Cc2ccc(-c3cc4c(NC(C)c5ccccc5)ncnc4[nH]3)cc2)CC1 (configuration not stated)	17.2 µM (active)
CCS(=O)(=O)N1CCN(c2ccc(Nc3ncc(C(N)=O)c(NC4CC4)n3)cc2)CC1	15.3 µM (active)
CNC(=O)c1ccccc1Nc1nc(Nc2ccc(N3CCOCC3)cc2OC)ncc1Cl	6.85 µM (active)
CN(C)C(CCOc1cccc2ccccc12)c1ccccc1 (configuration not stated)	inactive
Cc1cc(C(C)Nc2ccccc2C(=O)O)c2nc(N3CCOCC3)cc(=O)n2c1 (configuration not stated)	3.06 µM (active)
CCc1cccc(CC)c1NC(=O)N1Cc2[nH]nc(NC(=O)c3ccc(N4CCN(C)CC4)cc3)c2C1	inactive
Cc1cnc(Nc2cccc(CN3CCOCC3)c2)nc1Nc1cccc(S(=O)(=O)NC(C)(C)C)c1	10.9 µM (active)
C[C@]12CCC(=O)C=C1CC[C@@H]1[C@@H]2[C@@H](O)C[C@@]2(C)[C@H]1CC[C@]2(O)C(=O)CO	inactive
NS(=O)(=O)c1ccc(Nc2nc(OCC3CCCCC3)c3[nH]cnc3n2)cc1	inactive
NC(=O)c1ccc2nc(-c3ccc(Oc4ccc(Cl)cc4)cc3)[nH]c2c1	inactive

From PubChem BioAssay AID1345085 (National Center for Advancing Translational Sciences (NCATS), 2018)
